Beta apoptosis: blocks beta cell apoptosis; INS-1E cytokine-induced death, ATP luminescence, 48 h; percent of positive-control rescue, neutral wells zero; protection from apoptosis, % (test concentration not listed); actives 0.8% (n = 300,000); AID 435005;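 active = Every replicate reaches about 75%, or at least half do and their mean reaches it too, limit read from the data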;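 also: 0% = cytokine-treated negative control wells and 100% = positive control rescue; higher means more ATP so stronger rescue from cytokine killing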
Gli-Sufu antag: antagonists of Gli-Sufu signaling | Sufu-KO-LIGHT fibroblasts, Gli luciferase reporter luminescence | actives 0.74% (n = 340,000) | inhibition, % at 5 µM | AID 588413;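 active = inhibition above about 55%, limit read from the data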;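 also: 0% = DMSO-treated cells and 100% = wells with medium but no cells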
Mdm2-MdmX inh: human Mdm2/MdmX binding inhibition | SaOS-2 split-luciferase Mdm2/MdmX complementation, luminescence | inhibition, % at 8 µM | actives 3% (n = 330,000);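 active = inhibition of at least 50% at 8 µM in the primary screen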
697 NFkB inh: lowers PMA/ionomycin-induced NF-kB signal in 697 B cells | 697 B-cell NF-kB luciferase reporter, 16 h | actives 0.33% (n = 330,000) | inhibition, % at 4 µM; in the data active = inhibition above about 35%
Jurkat NFkB inh: lowers PMA/ionomycin-induced NF-kB signal in Jurkat cells; PMA/ionomycin-induced NF-kB luciferase reporter, luminescence; inhibition, % at 4 µM; actives 0.53% (n = 330,000); AID 435003; in the data active = inhibition above about 50%
Gli antag conf: Gli-SUFU antagonism confirmation, single concentration. inhibition, % at 5 µM. Sufu-KO-LIGHT cells, Gli luciferase reporter, luminescence. shares compounds with Gli-Sufu antag. actives 40% (n = 2,500);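 active = mean inhibition at 5 µM reaching about 45%, limit read from the data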;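 also: plate controls were DMSO-treated cells for no effect and wells lacking cells for full effect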
Gli cytotox: cytotoxicity counter-screen for Gli-SUFU antagonists; shares compounds with Gli-Sufu antag; cytotoxicity, % at 5 µM; Sufu-KO-LIGHT cells cytotoxicity, ATP luminescence; actives 32% (n = 2,500);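 active = mean cytotoxicity at 5 µM above about 25%, limit read from the data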;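 also: cells exposed to compound overnight for roughly 16 to 18 hours; plate controls were DMSO wells with cells for no effect and medium without cells for full effect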
Wnt3a counter: counter-screen for Gli-SUFU antagonists: Wnt3a reporter inhibition; shares compounds with Gli-Sufu antag; Wnt-LIGHT cells, Wnt3a-driven luciferase reporter, luminescence; actives 20% (n = 2,500); inhibition, % at 6.25 µM;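 active = mean inhibition above about 25%, limit read from the data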
An asterisk follows results filed as active; nt = not tested or not shown. In the library only some 4% were active in any assay of this set; here they are far more common.

SMILES	Beta apoptosis	Gli-Sufu antag	Mdm2-MdmX inh	697 NFkB inh	Jurkat NFkB inh	Gli antag conf	Gli cytotox	Wnt3a counter
CC(OC(=O)CCC(=O)c1ccc(Cl)s1)C(=O)NC1(C#N)CCCCC1 (centres undefined)	1	94*	-14	-2	-12	22	2	-17
COc1cccc(-c2ccc(SCC(=O)c3ccccc3)nn2)c1	5	55*	-11	-12	2	22	12	-71
CNC(=S)NCc1ccc2[nH]c3c(c2c1)CCCC3	-2	6	-7	8	-4	nt	nt	nt
Cc1csc(NC(=O)CCc2nc3ccccc3s2)n1	-3	99*	-41	3	-6	10	6	-39
CC(C)OCCCNc1ncnc2c1[nH]c1ccccc12	125*	64*	1	17	35	59*	40*	-31
O=C(O)c1ccc(N/N=C/c2cn(Cc3ccc(F)cc3)c3ccccc23)cc1	-7	-20	3	-138	3	nt	nt	nt
CCOC(=O)c1ccc(NC(=O)CSc2nnc(CNC(=O)c3ccccc3F)o2)cc1	-6	96*	11	2	13	17	-9	11
CC(C)(C)[C@H]1COC(=O)[C@H](NC(=O)OCC2c3ccccc3-c3ccccc32)C/C=C\C[C@@H](CC(=O)N(CCO)Cc2ccccc2)C(=O)N1	34	58*	22	-16	-5	52*	14	-40
Cc1ccc2c(c1)N(CCC(=O)NCc1ccccn1)C(=O)CO2	-5	53	15	14	0	8	0	5
CC(C)N(CCCNC(=O)C1CCC(CNS(=O)(=O)c2ccccc2)CC1)Cc1ccccc1 (centres undefined)	6	60*	-4	-1	-6	28	18	-10
CN1/C(=C\C(=O)COC(=O)Cn2nnc(-c3ccccc3)n2)C(C)(C)c2ccccc21	72	71*	17	-18	14	68*	43*	34*
COC(=O)c1cc(S(=O)(=O)N2CCN(c3ccc([N+](=O)[O-])cc3)CC2)c[nH]1	nt	51	8	-7	16	21	-1	-68
COc1ccc(CC(=O)NCc2nnc(SCC(=O)Nc3cccc(F)c3)n2C)cc1	-5	-1	8	15	8	nt	nt	nt
CC(=O)c1c(C)nn(CC(=O)NC2CCCN(Cc3ccc(CC(C)C)cc3)C2)c1C (centres undefined)	5	38	19	2	12	nt	nt	nt
CCOc1cc(/C=C2/NC(=O)N(Cc3ccccc3F)C2=O)ccc1O	-3	74*	23	5	29	71*	19	45*
COc1ccccc1N(C)S(=O)(=O)c1ccc(Cl)c(C(=O)NNC(=O)c2ccccc2O)c1	-8	-12	35	-9	-2	nt	nt	nt
CC(C)[C@H](NC(=O)N1CCn2c1nc1ccccc12)C(=O)NCC1CCCO1 (some centres undefined)	-10	-6	7	5	1	nt	nt	nt
CCNC(=S)N(CCc1cccc(C)c1)Cc1cc2cc(OC)c(OC)cc2[nH]c1=O	2	52	-16	4	-13	14	25	-22
O=c1[nH]c2ccccc2nc1NCc1ccccc1	-2	-19	9	5	-10	nt	nt	nt
Cc1ccc(Sc2nc(C)c([N+](=O)[O-])c(C)c2C#N)cc1	nt	8	24	-20	0	nt	nt	nt
COc1ccc(C(=O)NN(C)c2nc(C(F)(F)F)nc3ccccc23)cc1	53	56*	nt	nt	nt	55*	63*	1
CCCCNC(=O)c1ccccc1SCC(=O)NC1CCCCCCC1	-1	10	13	-4	-4	nt	nt	nt
Cn1c(CSCc2ccc(F)cc2)nnc1SCC(=O)Nc1nccs1	3	61*	13	-8	5	23	10	-18
CCNC(C(=O)c1c[nH]c2c(CC)cccc12)c1ccccc1 (centres undefined)	-4	-8	22	19	17	nt	nt	nt
CCc1ccc(-c2cc(C)no2)cc1S(=O)(=O)NCCCN1CCN(c2ccccc2)CC1	13	50	48	-39	29	18	29*	-55
Cc1cccc(NC(=O)C2CCN(S(=O)(=O)c3c(C)c(C)cc(C)c3C)CC2)n1	3	6	24	-17	9	nt	nt	nt
O=C1NCCN1Cc1ccc(Cl)cc1	-5	54	3	16	-1	21	1	3
Cc1ccc(CNC(=O)C23CN(Cc4ccccc4)CC2C(c2ccc([N+](=O)[O-])cc2)=NO3)o1 (centres undefined)	3	98*	-11	11	12	18	3	-82

From PubChem
